Results as given in PubChem BioAssay (EPA / NIEHS).
Activity calls are given as the source filed them. How the source made its calls: active means hit-call score of the fitted dose curve at least 0.9, where 1 is the maximum; inactive means score below 0.9.

Legend:
Details in all cases: mRNA level, 48 h; actives raise or lower the signal
[1] = read-out: growth arrest and DNA damage 45 (GADD45A), GADD45A (gene 1647); test: LTEA_HepaRG_GADD45A: Life Technologies and Expression Analysis (LTEA) Assay for growth arrest and DNA damage 45 (GADD45A) using HepaRG (AID 2283458)
Summary of the method: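 Eight-point concentration-response in HepaRG cells: 48 h chemical exposure, 0.5% DMSO vehicle, top dose 100 uM. Normalized qRT-PCR mRNA readout with bidirectional fitting relative to DMSO.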

[2] = read-out: Forkhead box O3 (FOXO3), FOXO3 (gene 2309); test: LTEA_HepaRG_FOXO3: Life Technologies and Expression Analysis (LTEA) Assay for Forkhead box O3 (FOXO3) using HepaRG (AID 2283459)
Summary of the method: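 qRT-PCR readout of FOXO3 transcript, normalized to three housekeeping genes (ACTB, GAPDH, POLR2A); gain or loss fitted against 0.5% DMSO vehicle. HepaRG cells, 48 h chemical exposure, 8-point half-log series, top 100 uM.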

[3] = read-out: ABC Transporter (ABCB1), ABCB1 (gene 5243); test: LTEA_HepaRG_ABCB1: Life Technologies and Expression Analysis (LTEA) Assay for ABC Transporter (ABCB1) using HepaRG (AID 2283460)
Summary of the method: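 HepaRG, 48 h exposure, 8-pt half-log series from 100 uM, 0.5% DMSO vehicle, duplicates. Readout: ABCB1 transcript by Fluidigm TaqMan qRT-PCR, housekeeping-normalized; bidirectional curve fit vs DMSO baseline.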

[4] = read-out: growth arrest and DNA damage 45 (GADD45B), GADD45B (gene 4616); test: LTEA_HepaRG_GADD45B: Life Technologies and Expression Analysis (LTEA) Assay for growth arrest and DNA damage 45 (GADD45B) using HepaRG (AID 2283461)
Summary of the method: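 Differentiated HepaRG cells, plated 48 h then switched to serum-free induction medium, were exposed 48 h in duplicate to eight half-log concentrations from 100 uM in 0.5% DMSO; mRNA quantified by qRT-PCR, normalized to ACTB/GAPDH/POLR2A, bidirectional fit versus DMSO.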

[5] = read-out: ABC Transporter (ABCC3), ABCC3 (gene 8714); test: LTEA_HepaRG_ABCC3: Life Technologies and Expression Analysis (LTEA) Assay for ABC Transporter (ABCC3) using HepaRG (AID 2283462)
Summary of the method: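 HepaRG cells in serum-free induction medium were exposed for 48 h in duplicate to 8-point half-log concentrations topping at 100 uM in 0.5% DMSO. ABCC3 mRNA was measured by qRT-PCR normalized to ACTB, GAPDH and POLR2A, with bidirectional fitting versus DMSO.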

[6] = read-out: ABC Transporter (ABCB11), ABCB11 (gene 8647); test: LTEA_HepaRG_ABCB11: Life Technologies and Expression Analysis (LTEA) Assay for ABC Transporter (ABCB11) using HepaRG (AID 2283463)
Summary of the method: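 HepaRG, 48 h exposure, 8-pt half-log CRC top 100 uM, 0.5% DMSO vehicle, duplicates. Readout: TaqMan qRT-PCR of ABCB11 mRNA, housekeeping-normalized (ACTB/GAPDH/POLR2A). Bidirectional fit vs DMSO baseline.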

[7] = read-out: ABC Transporter (ABCC2), ABCC2 (gene 1244); test: LTEA_HepaRG_ABCC2: Life Technologies and Expression Analysis (LTEA) Assay for ABC Transporter (ABCC2) using HepaRG (AID 2283464)
Summary of the method: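 HepaRG cells were plated 48 h, switched to serum-free induction medium, then exposed in duplicate for 48 h to 8 concentrations (top 100 uM, half-log steps, 0.5% DMSO). ABCC2 mRNA was measured by qRT-PCR normalized to ACTB/GAPDH/POLR2A; bidirectional fitting versus DMSO.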

[8] = read-out: Broad substrate specificity ATP-binding cassette transporter ABCG2 (Homo sapiens) (UniProt Q9UNQ0); test: LTEA_HepaRG_ABCG2: Life Technologies and Expression Analysis (LTEA) Assay for ABC Transporter (ABCG2) using HepaRG (AID 2283465)
Summary of the method: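 HepaRG, 48 h exposure, 8-pt half-log series from 100 uM, 0.5% DMSO vehicle, duplicates. Readout: ABCG2 transcript by qRT-PCR (Fluidigm array), housekeeping-normalized; bidirectional curve fit relative to DMSO baseline.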

[9] = read-out: ATP-citrate lyase (ACLY), ACLY (gene 47); test: LTEA_HepaRG_ACLY: Life Technologies and Expression Analysis (LTEA) Assay for ATP-citrate lyase (ACLY) using HepaRG (AID 2283466)
Summary of the method: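 qRT-PCR readout of ACLY transcript after 48 h chemical treatment of HepaRG cells; expression normalized to three housekeeping genes. Eight-point half-log series, highest 100 uM, 0.5% DMSO vehicle. Gain or loss fitted against DMSO baseline.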

[10] = read-out: Peroxisomal acyl-coenzyme A oxidase 1 (ACOX1) gene, ACOX1 (gene 51); test: LTEA_HepaRG_ACOX1: Life Technologies and Expression Analysis (LTEA) Assay for Peroxisomal acyl-coenzyme A oxidase 1 (ACOX1) gene using HepaRG (AID 2283467)
Summary of the method: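 HepaRG, 48 h chemical exposure, 8-pt half-log series from 100 uM top, 0.5% DMSO vehicle, duplicates. Readout: ACOX1 mRNA by Fluidigm qRT-PCR, housekeeping-normalized; bidirectional fit vs DMSO baseline.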

[11] = read-out: Alkaline Phosphatase, Placental (ALPP) gene, ALPP (gene 250); test: LTEA_HepaRG_ALPP: Life Technologies and Expression Analysis (LTEA) Assay for Alkaline Phosphatase, Placental (ALPP) gene using HepaRG (AID 2283468)
Summary of the method: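 Differentiated human HepaRG cells were plated and cultured 48 h, then exposed in duplicate for 48 h in serum-free induction medium to eight half-log concentrations from 100 uM in 0.5% DMSO. ALPP mRNA was measured by TaqMan qRT-PCR, normalized to ACTB, GAPDH, POLR2A.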

[12] = read-out: Bcl-2 (BAD) gene, BAD (gene 572); test: LTEA_HepaRG_BAD: Life Technologies and Expression Analysis (LTEA) Assay for Bcl-2 (BAD) gene using HepaRG (AID 2283469)
Summary of the method: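 HepaRG, 48 h exposure, 8-pt half-log curve from 100 uM in 0.5% DMSO, duplicates. Readout: TaqMan qRT-PCR for BAD mRNA, housekeeping-normalised (ACTB/GAPDH/POLR2A); gain or loss fitted against DMSO baseline.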

[13] = read-out: Bcl-2 (BAX) gene, BAX (gene 581); test: LTEA_HepaRG_BAX: Life Technologies and Expression Analysis (LTEA) Assay for Bcl-2 (BAX) gene using HepaRG (AID 2283470)
Summary of the method: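 Human HepaRG cells treated in duplicate for 48 h across eight concentrations (max 100 uM, 0.5% DMSO); BAX expression measured by qRT-PCR.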

[14] = read-out: adenosine kinase (ADK) gene, ADK (gene 132); test: LTEA_HepaRG_ADK: Life Technologies and Expression Analysis (LTEA) Assay for adenosine kinase (ADK) gene using HepaRG (AID 2283471)
Summary of the method: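 Read-out is ADK transcript level measured by qRT-PCR and normalised to three housekeeping genes. Cells are human HepaRG, dosed for 48 h at up to 100 uM in 0.5% DMSO. Gain or loss of signal is fitted against DMSO controls.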

[15] = read-out: BCL2L11 (gene 10018); test: LTEA_HepaRG_BCL2L11: Life Technologies and Expression Analysis (LTEA) Assay for Bcl-2 (BCL2L11) gene using HepaRG (AID 2283473)
Summary of the method: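 Differentiated human HepaRG cells in serum-free induction medium were exposed in duplicate for 48 h to eight concentrations (top 100 uM, half-log steps, 0.5% DMSO). BCL2L11 mRNA was quantified by TaqMan qRT-PCR, normalized to ACTB/GAPDH/POLR2A, bidirectional fit versus DMSO.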

[16] = read-out: Apolipoprotein A-V (APOA5) gene, APOA5 (gene 116519); test: LTEA_HepaRG_APOA5: Life Technologies and Expression Analysis (LTEA) Assay for Apolipoprotein A-V (APOA5) gene using HepaRG (AID 2283474)
Summary of the method: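 Differentiated human HepaRG cells were exposed in duplicate for 48 h to eight half-log concentrations from 100 uM in 0.5% DMSO. APOA5 mRNA was quantified by TaqMan qRT-PCR, normalized to ACTB, GAPDH and POLR2A, and fitted bidirectionally against DMSO.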

[17] = read-out: Apoptosis regulator Bcl-2 (Homo sapiens) (UniProt P10415); test: LTEA_HepaRG_BCL2: Life Technologies and Expression Analysis (LTEA) Assay for Bcl-2 gene using HepaRG (AID 2283475)
Summary of the method: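 Each chemical was tested in duplicate on HepaRG cultures held in serum-free induction medium for 48 h, highest concentration 100 uM with half-log dilutions. Transcript levels came from multiplexed qRT-PCR, normalised to housekeeping genes; activity was scored in either direction relative to DMSO.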

[18] = read-out: Bcl-2 (BID) gene, BID (gene 637); test: LTEA_HepaRG_BID: Life Technologies and Expression Analysis (LTEA) Assay for Bcl-2 (BID) gene using HepaRG (AID 2283476)
Summary of the method: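 Assay used HepaRG hepatic cells treated 48 h in serum-free medium with half-log dilutions from 100 uM. Endpoint: BID mRNA, qRT-PCR, normalized to ACTB/GAPDH/POLR2A.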

[19] = read-out: Caspase-3 (Homo sapiens) (UniProt P42574); test: LTEA_HepaRG_CASP3: Life Technologies and Expression Analysis (LTEA) Assay for cysteine-aspartic acid protease (CASP3) using HepaRG (AID 2283477)
Summary of the method: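 Differentiated human HepaRG cells in serum-free induction medium were exposed 48 h to 8-point half-log concentrations from 100 uM (0.5% DMSO vehicle). CASP3 mRNA was measured by qRT-PCR, normalised to ACTB, GAPDH and POLR2A, with bidirectional fitting against DMSO.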

Caspase-3 (Homo sapiens), sequence (P42574 whole entry, looked up): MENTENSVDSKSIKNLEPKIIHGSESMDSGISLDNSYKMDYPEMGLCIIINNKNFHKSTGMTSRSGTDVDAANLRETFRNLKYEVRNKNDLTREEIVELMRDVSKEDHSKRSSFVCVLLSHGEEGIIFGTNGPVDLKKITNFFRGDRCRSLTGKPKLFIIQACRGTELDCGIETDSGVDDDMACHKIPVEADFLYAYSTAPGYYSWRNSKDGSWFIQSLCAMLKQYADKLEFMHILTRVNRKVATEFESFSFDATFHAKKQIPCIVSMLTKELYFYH
Apoptosis regulator Bcl-2 (Homo sapiens), sequence (P10415 whole entry, looked up): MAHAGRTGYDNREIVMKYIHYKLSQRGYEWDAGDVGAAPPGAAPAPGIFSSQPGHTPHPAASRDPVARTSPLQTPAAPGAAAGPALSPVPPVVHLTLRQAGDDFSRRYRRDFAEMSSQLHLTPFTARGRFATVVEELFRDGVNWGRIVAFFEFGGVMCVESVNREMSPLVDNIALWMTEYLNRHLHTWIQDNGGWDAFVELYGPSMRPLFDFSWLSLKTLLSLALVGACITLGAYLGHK
Broad substrate specificity ATP-binding cassette transporter ABCG2 (Homo sapiens), sequence (Q9UNQ0 whole entry, looked up): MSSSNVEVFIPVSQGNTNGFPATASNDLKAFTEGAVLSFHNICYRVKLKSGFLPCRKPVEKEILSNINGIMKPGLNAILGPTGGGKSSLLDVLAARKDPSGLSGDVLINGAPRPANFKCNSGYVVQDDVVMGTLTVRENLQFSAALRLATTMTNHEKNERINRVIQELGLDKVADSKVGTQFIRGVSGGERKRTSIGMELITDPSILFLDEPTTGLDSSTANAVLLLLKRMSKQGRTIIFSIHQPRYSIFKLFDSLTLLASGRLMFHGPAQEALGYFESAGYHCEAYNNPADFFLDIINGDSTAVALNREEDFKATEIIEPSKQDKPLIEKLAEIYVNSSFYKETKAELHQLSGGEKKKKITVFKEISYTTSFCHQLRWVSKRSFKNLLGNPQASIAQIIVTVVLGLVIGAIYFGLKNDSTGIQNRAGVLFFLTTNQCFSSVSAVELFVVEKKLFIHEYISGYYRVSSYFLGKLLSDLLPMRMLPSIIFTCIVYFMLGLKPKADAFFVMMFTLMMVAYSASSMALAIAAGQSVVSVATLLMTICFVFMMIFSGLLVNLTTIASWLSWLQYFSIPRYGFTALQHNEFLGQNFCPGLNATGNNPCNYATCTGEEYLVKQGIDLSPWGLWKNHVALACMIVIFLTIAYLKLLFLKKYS

With `CCc1ccc(CCOc2ccc(CC3SC(=O)NC3=O)cc2)nc1` (stereo unspecified) the AC50 [1] was 50 µM (active), the outcome [2] was “inactive” and the AC50 [3] was 11.2 µM (active). The AC50 [4] was 11.9 µM (active), the outcome [5] was “inactive” and the AC50 [6] was 76.8 µM (active). For the same molecule, the outcome [7] was “inactive”, the AC50 [8] was 36.4 µM (active) and the AC50 [9] was 50 µM (active). For the same molecule, the AC50 [10] was 0.718 µM (active), the AC50 [11] was 38.2 µM (active) and the outcome [12] was “inactive”. For the same molecule, the outcome [13] was “inactive”, the outcome [14] was “inactive” and the outcome [15] was “inactive”. For the same molecule, the AC50 [16] was 84.6 µM (active), the AC50 [17] was 72.6 µM (active) and the outcome [18] was “inactive”. The outcome [19] was “inactive”.
In the case of `CCN(CC)CCNc1ccc(CNC=O)c2sc3ccc(OC)cc3c(=O)c12`, the outcome [1] is reported as “inactive”, the AC50 [2] is reported as 50 µM (active) and the AC50 [3] is reported as 60.8 µM (active). For the same molecule, the AC50 [4] was 11.4 µM (active), the AC50 [5] was 86.6 µM (active) and the AC50 [6] was 11.4 µM (active). For the same molecule, the AC50 [7] was 77.5 µM (active), the AC50 [8] was 9.65 µM (active) and the AC50 [9] was 83.2 µM (active). For the same molecule, the AC50 [10] was 50 µM (active), the outcome [11] was “inactive” and the outcome [12] was “inactive”. For the same molecule, the outcome [13] was “inactive”, the AC50 [14] was 76.7 µM (active) and the AC50 [15] was 21.9 µM (active). The AC50 [16] was 12.4 µM (active), the outcome [17] was “inactive” and the outcome [18] was “inactive”. The AC50 [19] was 72.7 µM (active).
`CC[C@H](c1ccc(O)cc1)[C@@H](CC)c1ccc(O)cc1` was tested, and the AC50 [1] was 77 µM (active), the outcome [2] was “inactive” and the AC50 [3] was 77.5 µM (active). For the same molecule, the AC50 [4] was 66.9 µM (active), the outcome [5] was “inactive” and the outcome [6] was “inactive”. The AC50 [7] was 94.4 µM (active), the outcome [8] was “inactive” and the AC50 [9] was 83.9 µM (active). For the same molecule, the AC50 [10] was 77.8 µM (active), the AC50 [11] was 83.6 µM (active) and the outcome [12] was “inactive”. For the same molecule, the outcome [13] was “inactive”, the AC50 [14] was 77.1 µM (active) and the AC50 [15] was 77.7 µM (active). The outcome [16] was “inactive”, the outcome [17] was “inactive” and the outcome [18] was “inactive”. For the same molecule, the AC50 [19] was 78.4 µM (active).
With `CCC(C)(C)C1CCC(O)CC1` (stereo unspecified) the outcome [1] was “inactive”, the outcome [2] was “inactive” and the outcome [3] was “inactive”. For the same molecule, the outcome [4] was “inactive”, the outcome [5] was “inactive” and the outcome [6] was “inactive”. The outcome [7] was “inactive”, the outcome [8] was “inactive” and the outcome [9] was “inactive”. For the same molecule, the outcome [10] was “inactive”, the outcome [11] was “inactive” and the outcome [12] was “inactive”. The outcome [13] was “inactive”, the outcome [14] was “inactive” and the outcome [15] was “inactive”. For the same molecule, the outcome [16] was “inactive”, the outcome [17] was “inactive” and the outcome [18] was “inactive”. For the same molecule, the outcome [19] was “inactive”.
